Source: PubChem BioAssay
The source made the active and inactive calls.

Experiments:
[1] = test system: Human papillomavirus type 1a protein E7 (residues 44-93); assay: HPV1a E7 fragment binders on microarrays, primary screen, biochemical, small-molecule microarray, residues 44-93, 635 nm fluorescence (AID 1108); conditions: small-molecule microarray binding, fluorescence 635 nm; higher = more signal;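 also: E7 fragment applied at 1 µg/mL in TBST for 1 h at 4 C; score combines spot fluorescence with its signal to noise ratio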
[2] = modulators of HCV replicon luciferase signal, primary screen, HCV replication inhibitor project, Huh7 cells, luciferase reporter (AID 1109); conditions: 48 h, higher = more signal;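 also: huh7 hepatoma cells harbouring a luciferase neomycin HCV replicon reporter; luciferase luminescence as measure of HCV replicon replication; test concentration not given here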
[3] = target: Left-right determination factor 2 (Homo sapiens) (UniProt O00292); assay: LEFTY2 binders on small-molecule microarrays, primary screen, biochemical, small-molecule microarray, 635 nm fluorescence scan (AID 1110); conditions: LEFTY2 binding, higher = more signal
[4] = target: Calmodulin-1 (Homo sapiens) (UniProt P0DP23); assay: CALM1 binders on microarrays, EGTA buffer, profiling panel, biochemical, small-molecule microarray, Cy5-labelled CALM1 (AID 1111); conditions: Cy5-CALM1 binding fluorescence, higher = more signal;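 also: labelled calmodulin applied in Tris saline Tween buffer holding calcium plus EGTA and DTT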
[5] = target: Calmodulin-1 (Homo sapiens) (UniProt P0DP23); assay: calcium-bound CALM1 binders on microarrays, profiling panel, artefact control for SMM control-protein annotation, biochemical, small-molecule microarray, Cy5-labelled CALM1, plus calcium (AID 1112); conditions: Cy5-CALM1 binding fluorescence, higher = more signal;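 also: score merges spot fluorescence with signal to noise from triplicate slides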
[6] = small-molecule microarray binders of probe aWnt5a, primary screen, biochemical, biotinylated probe, 635/667 nm fluorescence (AID 1113); conditions: higher = more signal;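 also: score merges 667 nm fluorescence intensity with signal-to-noise per printed feature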
[7] = small-molecule microarray binders of probe aShh, primary screen, biochemical, biotinylated probe, 635/667 nm fluorescence (AID 1114); conditions: higher = more signal;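 also: probe is biotin-labelled aShh protein from a stem cell growth factor screen; measures binding of labelled protein to compounds printed on the slide; score merges feature fluorescence at 667 nm with signal-to-noise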
[8] = small-molecule microarray binders of probe aNog, primary screen, biochemical, biotinylated probe, 635/667 nm fluorescence (AID 1115); conditions: higher = more signal;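 also: probe is biotinylated aNog protein used at 0.15 µg/mL for 1 h at 4 C; z-score combines 667 nm fluorescence of each spot with its signal to noise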
[9] = target: Torsin-1A-interacting protein 1 (Homo sapiens) (UniProt Q5JTV8); assay: LAP1 binders from COS7 cell lysate, primary screen, small-molecule microarray, 635/667 nm fluorescence (AID 1116); conditions: COS7-hLAP1 lysate binding, 635 nm fluorescence, higher = more signal
[10] = target: Alpha-bungarotoxin (Bungarus multicinctus) (UniProt P60615); assay: alpha-bungarotoxin binders on microarray, profiling panel, artefact control for SMM control protein annotation, biochemical, small-molecule microarray, Alexa647 label, 635/667 nm fluorescence (AID 1117); conditions: alpha-BTX-A647 binding fluorescence, higher = more signal
Albumin (Bos taurus) = Albumin (Bos taurus) (UniProt P02769); assay: bovine serum albumin binders on microarray, profiling panel, artefact control for SMM control protein annotation, biochemical, small-molecule microarray, Alexa647 label, 635/667 nm fluorescence (AID 1118); conditions: BSA-A647 binding, fluorescence 635 nm, higher = more signal;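 also: score merges 667 nm emission intensity and signal-to-noise per printed compound spot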
[11] = small-molecule microarray binders of probe aXIP, primary screen, biochemical, NeuroSMM set, 635/667 nm fluorescence (AID 1119); conditions: higher = more signal, called active from +8 up or from −8 down;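 also: probe is the protein aXip251-270 applied at 1 µg/mL to compound-printed slides; binding of probe to printed compounds measured as 667 nm fluorescence plus signal to noise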
[12] = small-molecule binders of probe aNOTCH3, primary screen, biochemical, small-molecule microarray, 635/667 nm fluorescence (AID 1120); conditions: higher = more signal;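 also: probe is a biotin-tagged antibody raised against NOTCH3 rather than NOTCH3 protein; score merges spot fluorescence near 667 nm with spot signal to noise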
[13] = small-molecule binders of probe aNOTCH2, primary screen, biochemical, small-molecule microarray, 635/667 nm fluorescence (AID 1121); conditions: higher = more signal;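 also: score merges feature fluorescence read at 667 nm with its signal to noise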
[14] = target: Carbonic anhydrase 2 (Homo sapiens) (UniProt P00918); assay: CAII small-molecule binders, profiling panel, biochemical, small-molecule microarray, Alexa647-labelled CAII (AID 1122); conditions: CAII-A647 binding fluorescence, higher = more signal
[15] = COS7 lysate on small-molecule microarray, probe aHis, 635 nm (AID 1123); conditions: COS7 cell lysate, fluorescence, higher = more signal;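 also: z-score combines 667nm fluorescence intensity with signal-to-noise per printed compound spot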
[16] = compound binding in COS7 lysate, probe aLAP1, primary screen, cell lysate, small-molecule microarray (AID 1124); conditions: probe aLAP1, fluorescence, higher = more signal;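 also: lysate comes from COS7 cells expressing LAP1 and is applied at 0.3 µg/mL; score merges spot fluorescence near 667 nm with signal-to-noise over triplicate slides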
Sam68 (KHDRBS1) = assay: Sam68 small-molecule binders, primary screen, biochemical, small-molecule microarray, 635 nm fluorescence (AID 1125); conditions: small-molecule microarray binding, higher = more signal;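 also: score merges 667 nm channel intensity with signal to noise over triplicate slides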
[17] = test system: Chordin-like protein 2 (CHRDL2); assay: CHRDL2 small-molecule binders, primary screen, biochemical, small-molecule microarray, 635 nm fluorescence (AID 1126); conditions: small-molecule microarray binding, fluorescence 635 nm; higher = more signal;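 also: printed compound slides probed with Chrdl2 protein at 4 µg/mL for 1 h at 4 C; score merges 667 nm emission intensity with signal to noise over three replicate slides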
[18] = target: Concanavalin-A (Canavalia ensiformis) (UniProt P02866); assay: ConA small-molecule binders, primary screen, artefact control for SMM control protein annotation, biochemical, small-molecule microarray, Alexa647 label, 635 nm (AID 1127); conditions: ConA-A647 binding fluorescence, higher = more signal;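 also: z combines 667 nm emission intensity with signal-to-noise across three replicate slides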
Chain of Concanavalin-A (Canavalia ensiformis) (P02866 whole entry, looked up): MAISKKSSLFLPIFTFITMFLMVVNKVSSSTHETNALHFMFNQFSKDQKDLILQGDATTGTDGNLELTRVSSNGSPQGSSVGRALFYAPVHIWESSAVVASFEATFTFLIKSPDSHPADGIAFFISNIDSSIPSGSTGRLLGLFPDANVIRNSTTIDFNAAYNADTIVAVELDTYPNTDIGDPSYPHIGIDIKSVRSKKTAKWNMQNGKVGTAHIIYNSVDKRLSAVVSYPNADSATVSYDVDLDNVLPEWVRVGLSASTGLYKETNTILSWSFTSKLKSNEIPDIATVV

Chain of Albumin (Bos taurus) (P02769 whole entry, looked up): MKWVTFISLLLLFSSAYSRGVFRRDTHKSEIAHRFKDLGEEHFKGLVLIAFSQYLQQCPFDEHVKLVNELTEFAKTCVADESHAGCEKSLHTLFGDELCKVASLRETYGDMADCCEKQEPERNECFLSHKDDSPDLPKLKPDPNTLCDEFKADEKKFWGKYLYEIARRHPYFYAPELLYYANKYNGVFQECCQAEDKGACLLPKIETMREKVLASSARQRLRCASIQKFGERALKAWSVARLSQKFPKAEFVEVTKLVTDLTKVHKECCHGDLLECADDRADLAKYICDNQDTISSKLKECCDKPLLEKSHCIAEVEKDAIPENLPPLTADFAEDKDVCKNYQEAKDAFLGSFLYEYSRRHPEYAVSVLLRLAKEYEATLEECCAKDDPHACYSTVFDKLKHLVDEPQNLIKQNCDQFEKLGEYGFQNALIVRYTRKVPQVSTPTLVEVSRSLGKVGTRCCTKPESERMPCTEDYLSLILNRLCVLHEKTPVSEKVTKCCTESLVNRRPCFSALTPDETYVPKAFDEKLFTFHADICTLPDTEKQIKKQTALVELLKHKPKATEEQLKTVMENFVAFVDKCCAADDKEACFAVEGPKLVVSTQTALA
Chain of Alpha-bungarotoxin (Bungarus multicinctus) (P60615 whole entry, looked up): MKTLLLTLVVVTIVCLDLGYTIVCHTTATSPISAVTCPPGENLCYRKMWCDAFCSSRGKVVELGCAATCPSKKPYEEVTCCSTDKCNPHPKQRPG
Chain of Left-right determination factor 2 (Homo sapiens) (O00292 whole entry, looked up): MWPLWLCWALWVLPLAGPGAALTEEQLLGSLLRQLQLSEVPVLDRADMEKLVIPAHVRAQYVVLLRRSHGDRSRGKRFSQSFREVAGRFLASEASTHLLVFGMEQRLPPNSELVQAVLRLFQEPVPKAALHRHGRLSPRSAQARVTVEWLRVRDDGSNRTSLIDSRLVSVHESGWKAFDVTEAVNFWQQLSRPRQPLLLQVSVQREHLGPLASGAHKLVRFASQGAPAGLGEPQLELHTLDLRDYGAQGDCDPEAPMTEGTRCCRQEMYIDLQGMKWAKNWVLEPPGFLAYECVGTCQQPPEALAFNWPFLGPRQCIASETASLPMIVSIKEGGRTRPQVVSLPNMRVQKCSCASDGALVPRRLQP
Chain of Torsin-1A-interacting protein 1 (Homo sapiens) (Q5JTV8 whole entry, looked up): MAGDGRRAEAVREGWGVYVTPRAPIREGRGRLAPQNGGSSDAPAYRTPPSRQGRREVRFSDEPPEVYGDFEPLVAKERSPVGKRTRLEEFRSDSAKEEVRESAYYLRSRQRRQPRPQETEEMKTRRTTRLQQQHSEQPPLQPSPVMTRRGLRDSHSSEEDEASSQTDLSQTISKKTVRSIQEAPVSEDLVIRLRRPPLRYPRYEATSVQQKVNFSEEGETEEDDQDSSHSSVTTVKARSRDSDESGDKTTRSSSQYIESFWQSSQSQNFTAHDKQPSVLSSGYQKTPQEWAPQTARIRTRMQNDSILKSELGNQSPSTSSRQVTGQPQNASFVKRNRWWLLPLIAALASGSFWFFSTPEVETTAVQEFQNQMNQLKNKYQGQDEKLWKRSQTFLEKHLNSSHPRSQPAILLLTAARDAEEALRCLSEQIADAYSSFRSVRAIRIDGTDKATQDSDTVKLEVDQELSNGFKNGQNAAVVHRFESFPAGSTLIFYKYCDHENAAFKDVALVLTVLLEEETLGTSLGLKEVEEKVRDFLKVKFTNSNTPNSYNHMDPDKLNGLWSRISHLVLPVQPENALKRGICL

Row | Structure (SMILES) | composite z-score [1] | z-score [2] | composite z-score [3] | composite z-score [4] | composite z-score [5] | composite z-score [6] | composite z-score [7] | composite z-score [8] | composite z-score [9] | composite z-score [10] | composite z-score (Albumin (Bos taurus)) | composite Z-score [11] | composite z-score [12] | composite z-score [13] | composite z-score [14] | composite z-score [15] | composite z-score [16] | composite z-score (Sam68 (KHDRBS1)) | composite z-score [17] | composite z-score [18]
1 | CN(C)C(=O)[C@@]1(CCS(=O)(=O)c2ccccc2)N=C(c2ccc(OCCCO)cc2)O[C@H]1c1ccccc1 | 1.46 | -1.76 | -0.757 | 1.47 | 0.759 | 0.16 | 0.207 | 0.812 | 1.84 | 1.9 | 1.02 | 1.19 (inactive) | 0.413 | -0.115 | 0.646 | 2.15 | 0.862 | 1.16 | -0.98 | 0.761
2 | CN(C)C(=O)C1N=C(c2ccc(OCCCO)cc2)N(c2ccccc2)O1 (stereo not given) | 1.41 | -0.842 | 1.28 | 1.21 | -0.0846 | -0.0486 | -0.0733 | -0.461 | 0.81 | 0.741 | 0.0877 | 0.794 (inactive) | 0.147 | 0.0674 | 0.846 | 1.15 | 0.502 | 1.32 | 0.267 | 0.988
3 | CCOC(=O)C[C@H]1[C@H](OC(=O)Cc2ccc3c(c2)OCO3)[C@@H](NC(=O)CC(C)C)c2cc(OCCCO)ccc2N1C(=O)Cc1ccc(OC)cc1 | 0.479 | -0.948 | 0.073 | -0.221 | -0.361 | -0.012 | -0.138 | -0.25 | 0.466 | 1.03 | 0.779 | -0.867 (inactive) | -0.0328 | -0.0288 | 0.0138 | 0.775 | 0.166 | 0.282 | -0.226 | -0.622
4 | C=CCC(OC(C)=O)[C@@H]1[C@@H](N(Cc2cc3ccccc3o2)C(=O)c2ccc(C)cc2)c2cc(OCCCO)ccc2N1C(=O)Cc1ccc(OC)cc1 (stereo not given in full) | -0.098 | -0.169 | -0.0667 | -0.254 | -0.583 | 0.0317 | 0.136 | -0.318 | -0.0471 | 0.203 | -0.204 | 0.264 (inactive) | -0.176 | -0.0811 | -0.119 | 0.59 | 0.128 | 0.0262 | 0.172 | 0.217
5 | COC(=O)[C@@]1(Cc2ccccc2)[C@H]2c3cc(C(=O)N(C)C)n(Cc4c(CO)[nH]cc(C)c4=O)c3C[C@H]2CN1C(=O)c1ccccc1 | -0.0355 | -0.898 | -0.0086 | 0.278 | 0.0907 | 0.108 | 0.061 | 1.05 | 0.37 | 0.218 | 0.96 | 0.546 (inactive) | 0.163 | -0.0351 | 0.777 | 1.35 | -0.056 | 0.432 | -0.26 | 0.295
6 | CCCNC(=O)[C@@H]1c2ccccc2C(=O)N(C(C)C)[C@H]1c1ccc(CO)cc1 | 0.123 | -0.362 | -0.378 | -0.193 | 0.0439 | -0.104 | 0.0062 | -0.287 | 0.625 | -0.182 | -0.342 | 0.251 (inactive) | -0.0728 | -0.0567 | 0.322 | 0.113 | 0.784 | 0.437 | -0.605 | 0.208
7 | [N-]=[N+]=Nc1ccccc1C[C@]1(C(N)=O)N=C(c2ccc(OCCCO)cc2)O[C@H]1c1ccccc1N=[N+]=[N-] | 1.38 | -2.55 | -0.0114 | 1.55 | 0.873 | 0.0799 | 0.162 | 1.03 | 0.776 | 0.702 | 0.92 | -0.199 (inactive) | 0.231 | -0.0091 | 0.672 | 0.0754 | 0.193 | 1.31 | -0.321 | 1.12
8 | COC(=O)[C@@]1(Cc2ccc(OC)cc2)[C@H]2c3cc(C(=O)N(C)C)n(C[C@H](O)CO)c3C[C@H]2CN1C(=O)c1ccccc1 | -1.21 | -0.966 | -0.415 | 2.33 | 1.32 | 0.108 | 0.86 | 2.14 | 2.07 | 1.15 | 0.956 | -0.312 (inactive) | 0.301 | 0.462 | 0.782 | 2.24 | 0.828 | 0.833 | -1.29 | 0.863
9 | [N-]=[N+]=NCc1ccccc1[C@H]1OC(c2ccc(OCCCO)cc2)=N[C@@]1(CCS(=O)(=O)c1ccccc1)C(=O)N1CCCCC1 | -0.695 | -1.11 | 0.651 | 2.25 | 0.735 | 0.16 | 0.385 | 1.15 | 1.22 | 2.96 | 1.05 | 0.32 (inactive) | 0.268 | 0.0562 | 0.753 | 2.83 | 0.512 | 1.31 | -0.565 | 1.2
10 | O=C1N(Cc2ccccc2)Cc2ccccc2[C@@H]2OC(c3ccc(OCCCO)cc3)=N[C@]12CCS(=O)(=O)c1ccccc1 | 1.4 | -1.84 | 0.347 | 0.729 | 0.264 | -0.0758 | 0.265 | -0.319 | -0.0362 | 1.37 | -0.0561 | 1.52 (inactive) | 0.0876 | 0.0607 | 0.484 | 2.23 | 0.0984 | 1.25 | 0.068 | 0.888
11 | COc1ccc(CCNC(=O)[C@@H]2c3ccccc3C(=O)N(Cc3cc(C(F)(F)F)cc(C(F)(F)F)c3)[C@H]2c2ccc(CO)cc2)cc1 | 0.867 | -1.06 | -0.31 | 0.0713 | -0.935 | -0.141 | -0.147 | -0.273 | 0.338 | 0.795 | -0.329 | -0.586 (inactive) | -0.208 | -0.149 | 0.681 | 0.84 | 0.566 | 1.14 | -0.571 | 0.425
